According to PubChem BioAssay:
Calls of active or inactive are those of the source.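 How the source made its calls, unless noted: active means visually confirmed hit in the image check and inhibition above 20%; inconclusive means visually confirmed hit but inhibition not above 20%; inactive means no visual hit in the image check.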

Assays:
[1] = inhibitors of TNFa-induced NFkB p65 translocation, primary screen, imaging, HUVEC, MLSMR starter and 10KST1 sets (AID 438;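 active means inhibition above 20% together with a positive visual image hit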;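 further: compound added about 3h40 before a 20 min TNFalpha stimulation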;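 on inhibition: signal is the nuclear over cytoplasmic p65 intensity ratio per well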); conditions: HUVEC TNFa-induced p65 nuclear translocation; cell count: measured here: nuclei count (cytotoxicity indicator), at 2.08 µM; inhibition: at 2 µM, stronger effect = higher value, 0% TNFa-plus-vehicle, 100% no-TNFa wells
[2] = inhibitors of mutant huntingtin aggregation, primary screen, imaging, exon1htt(103Q)mCFP cells, high-content imaging (AID 483;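 active means visual image review flags a hit and inhibition of aggregation exceeds 20%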;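 further: compound exposure lasted 3 days before fixation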;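 on nuclei count: percent of the per-plate median nuclei count of sample wells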); conditions: exon1htt(103Q)mCFP cell line, aggregate imaging, at 2 µM; inhibition of aggregation: stronger effect = higher value; nuclei count: measured here: cell count, toxicity
[3] = inhibitors of E-selectin induction by TNFa, primary screen, imaging, HUVEC, immunofluorescence, MLSMR starter and 10KST1 sets (AID 487); conditions: HUVEC TNFalpha-induced E-selectin immunofluorescence imaging, at 2 µM; inhibition: stronger effect = higher value; nuclei count: measured here: cell number, toxicity;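 on inhibition: signal is fraction of cell area covered by stained E-selectin grains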;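 on nuclei count: 100% = median nuclei count of all wells on the same plate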
[4] = molecular target: Voltage-gated potassium channel subunit beta-2 (Rattus norvegicus) (UniProt P62483); test: KvBeta enzyme negative modulators, primary screen, biochemical, NADPH fluorescence (AID 622;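 active means fluorescence slope higher than the sample average by over 3 SD, cut at about -0.22 in these data, passing the limit was not always enough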;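 further: slope of raw intensity against log time taken from 70 to 1610 s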); conditions: recombinant KvBeta, 4-cyanobenzaldehyde reduction, at 10 µM, stronger effect = higher value
Chain of Voltage-gated potassium channel subunit beta-2 (Rattus norvegicus) (P62483 whole entry, looked up): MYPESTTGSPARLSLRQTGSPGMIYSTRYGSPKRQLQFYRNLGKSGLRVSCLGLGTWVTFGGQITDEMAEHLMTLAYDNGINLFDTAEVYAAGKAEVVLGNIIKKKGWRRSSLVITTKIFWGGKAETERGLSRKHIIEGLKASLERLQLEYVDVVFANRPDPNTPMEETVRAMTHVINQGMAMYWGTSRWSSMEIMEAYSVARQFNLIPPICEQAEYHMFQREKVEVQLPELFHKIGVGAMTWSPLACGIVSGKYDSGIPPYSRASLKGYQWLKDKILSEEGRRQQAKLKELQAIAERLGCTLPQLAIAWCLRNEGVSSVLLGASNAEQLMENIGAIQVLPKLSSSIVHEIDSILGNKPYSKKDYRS

[5] = molecular target: Voltage-gated potassium channel subunit beta-2 (Rattus norvegicus) (UniProt P62483); test: KvBeta positive modulators, primary screen, biochemical, NADPH fluorescence (AID 623;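 active means NADPH fluorescence slope more negative than the mean of all samples by about 3 SD, 99.7% confidence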;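 further: fluorescence intensity change per second fitted from 20 to 320 s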); conditions: Recombinant KvBeta, NADPH fluorescence decrease slope, 10 min; at 10 µM; stronger effect = lower value
[6] = molecular target: Alpha-2C adrenergic receptor (Homo sapiens) (UniProt P18825); test: modulators of alpha2C/GIRK thallium flux, primary screen, cell-based, HEK293 alpha2C/GIRK1/2 (AID 624;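 active means fluorescence slope after compound addition differing from the mean of all screened samples at 99.7% confidence, in either direction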;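 further: slope of fluorescence ratio to pre-addition baseline per second over 15 to 24 s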); conditions: thallium flux BTC fluorescence, at 10 µM, actives lie on both sides
Chain of Alpha-2C adrenergic receptor (Homo sapiens) (P18825 whole entry, looked up): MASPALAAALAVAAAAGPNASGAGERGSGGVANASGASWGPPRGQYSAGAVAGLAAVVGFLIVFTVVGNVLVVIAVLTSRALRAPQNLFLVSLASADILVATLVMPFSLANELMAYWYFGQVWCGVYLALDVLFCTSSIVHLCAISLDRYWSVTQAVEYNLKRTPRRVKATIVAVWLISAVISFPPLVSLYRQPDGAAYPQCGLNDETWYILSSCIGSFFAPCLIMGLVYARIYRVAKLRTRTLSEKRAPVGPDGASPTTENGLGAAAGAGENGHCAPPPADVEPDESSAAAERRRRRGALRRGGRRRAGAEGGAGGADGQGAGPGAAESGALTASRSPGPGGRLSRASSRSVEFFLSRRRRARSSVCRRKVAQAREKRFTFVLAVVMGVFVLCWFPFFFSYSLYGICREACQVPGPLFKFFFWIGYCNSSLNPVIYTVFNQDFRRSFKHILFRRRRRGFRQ

[7] = inhibitors of Sendai virus-induced IRF3 signaling, primary screen, TLR/RLR signaling modifier project, cell-based, Sendai virus stimulus, luciferase, 10K MLSCN set (AID 602276;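 active means inhibition at or above 50% at 10 µM; inactive means inhibition below 50%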;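 further: firefly luciferase from ISG56 promoter only with Renilla not read in this screen; 0% = Sendai virus plus DMSO and 100% = medium plus DMSO without virus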); conditions: HEK293 RL24 IRF3 luciferase reporter, at 10 µM, stronger effect = higher value
[8] = inhibitors of poly I:C-induced TLR3 signaling, primary screen, cell-based, poly I:C stimulus, luciferase, 10K MLSCN set (AID 602277;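 active means inhibition of the reporter signal at or above 50%; inactive means inhibition below 50%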); conditions: HEK293-TLR3 RL24 IRF3 luciferase reporter, at 10 µM, stronger effect = higher value

Structure (SMILES) | cell count [1] | inhibition [1] | inhibition of aggregation [2] | nuclei count [2] [%] | inhibition [3] | nuclei count [3] [%] | fluorescence slope [4] | NADPH fluorescence slope [5] | slope [6] | inhibition [7] | inhibition [8]
O=C(COC(=O)CCc1c[nH]c2ccccc12)NC1CCS(=O)(=O)C1 (stereo not drawn) | 473 | 4.7% (inactive) | -7.7% (inactive) | 101 | -70.8% (inactive) | 113 | -0.57 (inactive) | -1.6e-05 (inactive) | 0.00772 (inactive) | 4.42% (inactive) | -2.03% (inactive)
CC1=C(C)C(=O)NC(Nc2nc(C)c3cc(C)cc(C)c3n2)N1 (stereo not drawn) | 540 | -14.3% (inactive) | -9.7% (inactive) | 103 | 5.2% (inactive) | 115 | -0.285 (inactive) | -2.3e-05 (inactive) | 0.00676 (inactive) | 7.09% (inactive) | -49.5% (inactive)
CCn1c(SCC(=O)Nc2nc(C)cs2)nnc1-c1ccco1 | 339 | 0.4% (inactive) | -8.5% (inactive) | 114 | -93.6% (inactive) | 114 | -0.316 (inactive) | -2.7e-05 (inactive) | 0.00755 (inactive) | 8.27% (inactive) | 23.4% (inactive)
CC1Cc2ccccc2N1C(=O)c1cnsn1 (stereo not drawn) | 623 | -4.5% (inactive) | -10.5% (inactive) | 103 | -138% (inactive) | 111 | -0.489 (inactive) | -0.000237 (inactive) | 0.00637 (inactive) | -9.05% (inactive) | -3.1% (inactive)
CCOC(=O)C1CCN(C(=O)CN(c2ccc(Cl)c(C(F)(F)F)c2)S(C)(=O)=O)CC1 | 648 | -23.5% (inactive) | -18.2% (inactive) | 107 | 8.7% (inactive) | 52.3 | -0.453 (inactive) | -1.4e-05 (inactive) | 0.0048 (inactive) | 11.7% (inactive) | 16.6% (inactive)
COc1ccc(C2C(C(C)=O)=C(O)C(=O)N2C)c(OC)c1 (stereo not drawn) | 464 | 3.8% (inactive) | -2.5% (inactive) | 116 | -48.3% (inactive) | 136 | -0.461 (inactive) | -1.6e-05 (inactive) | 0.00277 (inactive) | 5.02% (inactive) | 32% (inactive)
Cc1cccc(C(=O)N(C)c2nnc(-c3ccncc3)s2)c1 | 346 | -10.7% (inactive) | 6.1% (inactive) | 74.3 | 34.2% (inactive) | 102 | -0.546 (inactive) | 9.6e-06 (inactive) | 0.0064 (inactive) | -6.14% (inactive) | -18% (inactive)
COCCn1c(CN2CCN(c3ccccc3F)CC2)nc2c1c(=O)n(C)c(=O)n2C | 609 | -5.2% (inactive) | 0.1% (inactive) | 92.3 | 2.6% (inactive) | 90.2 | -0.61 (inactive) | -2.3e-05 (inactive) | 0.00711 (inactive) | -11.5% (inactive) | -9.11% (inactive)
CCOc1ccc2c(c1)n(CO)c(=S)n2CO | 677 | -26.5% (inactive) | 4.4% (inactive) | 68.8 | 15.1% (inactive) | 105 | -0.498 (inactive) | -4.8e-05 (inactive) | 0.00378 (inactive) | 16.9% (inactive) | 19.4% (inactive)
NC(=O)C1(N2CCCCC2)CCN(CC(=O)Nc2cc(Cl)ccc2Cl)CC1 | 357 | -3% (inactive) | 14.8% (inactive) | 86.2 | 26.7% (inactive) | 74.8 | -0.583 (inactive) | -5.7e-05 (inactive) | 0.00416 (inactive) | -15.6% (inactive) | -7.63% (inactive)
CCOc1ccc(S(=O)(=O)Nc2ccc(Cl)cn2)c(C)c1C | 536 | -35.7% (inactive) | 20.2% (inactive) | 87.4 | -43.3% (inactive) | 101 | -0.475 (inactive) | -3e-05 (inactive) | 0.00637 (inactive) | 4.93% (inactive) | 26.8% (inactive)
COc1ccccc1C(=O)N1CCN(CCc2ccccc2)CC1 | 341 | 3.2% (inactive) | -5.8% (inactive) | 100 | 6% (inactive) | 104 | -0.385 (inactive) | 1.9e-05 (inactive) | 0.00331 (inactive) | 8.51% (inactive) | 0.325% (inactive)
CC(=O)NC(C)C(=O)OCC(=O)Nc1ccc(Br)cc1 (stereo not drawn) | 436 | 6.9% (inactive) | 5.5% (inactive) | 112 | -23.8% (inactive) | 116 | -0.246 (inactive) | -5.1e-06 (inactive) | 0.00449 (inactive) | 20% (inactive) | 13.9% (inactive)
Fc1ccc(-c2nnc3ccc(N4CCCC4)nn23)cc1 | 662 | 0.5% (inactive) | -1% (inactive) | 97.7 | -61.6% (inactive) | 120 | -0.56 (inactive) | 2e-05 (inactive) | 0.00653 (inactive) | 3.21% (inactive) | -61.2% (inactive)
Clc1cccc(Cl)c1COc1ccncc1 | 353 | 4.4% (inactive) | 11.7% (inactive) | 89.4 | 7.5% (inactive) | 104 | -0.516 (inactive) | 7.2e-05 (inactive) | 0.00644 (inactive) | -16.2% (inactive) | -12% (inactive)
CCSc1ccccc1C(=O)NCc1ccc(S(N)(=O)=O)cc1 | 327 | 1.1% (inactive) | -5.9% (inactive) | 104 | -78.4% (inactive) | 120 | -0.435 (inactive) | -4.5e-05 (inactive) | 0.00523 (inactive) | 18.1% (inactive) | 16.5% (inactive)
CC1=C(C(=O)NCc2ccccn2)C2(CCC(C)CC2)OC1=O (stereo not drawn) | 759 | -5% (inactive) | 16.1% (inactive) | 91.3 | 19.6% (inactive) | 110 | -0.521 (inactive) | -2.4e-05 (inactive) | 0.00608 (inactive) | 12.1% (inactive) | 26.9% (inactive)
Cc1ccc2oc(=O)c3cnn(CC(=O)N4CCCCC4C)c3c2c1 (stereo not drawn) | 661 | 3.9% (inactive) | -4% (inactive) | 77.1 | 3.2% (inactive) | 88.1 | -0.518 (inactive) | -1.6e-05 (inactive) | 0.00597 (inactive) | 3.36% (inactive) | 23.4% (inactive)
COc1ccc(-n2c(=O)cc(N3CCN(Cc4ccccc4)CC3)[nH]c2=O)cc1 | 672 | -2.4% (inactive) | -0.4% (inactive) | 119 | 26.6% (inactive) | 108 | -0.621 (inactive) | 1.9e-05 (inactive) | 0.00623 (inactive) | 12.1% (inactive) | 18.9% (inactive)
O=C(Nc1ccc(S(=O)(=O)N2CCCCCC2)cc1)c1ccco1 | 355 | 1.5% (inactive) | 12.9% (inactive) | 105 | -32.3% (inactive) | 126 | -0.434 (inactive) | -6.7e-05 (inactive) | 0.00521 (inactive) | -8.22% (inactive) | -19.4% (inactive)
O=C(CSc1nc2cc(Cl)ccc2s1)N1CCN(C(=O)c2ccco2)CC1 | 725 | 2.4% (inactive) | 15.7% (inactive) | 97.9 | -126% (inactive) | 141 | -0.482 (inactive) | -5.8e-05 (inactive) | 0.00555 (inactive) | 21.6% (inactive) | 27.6% (inactive)
C=C(C)COc1ccc(-c2nc(N)ncc2-c2ccc(OC)cc2)c(O)c1 | 278 | -9.5% (inactive) | 24.6% (inactive) | 69.5 | -120% (inactive) | 111 | -0.433 (inactive) | -2.4e-05 (inactive) | 0.00614 (inactive) | 5.72% (inactive) | 27.1% (inactive)
COc1ccc(C(=O)NCc2nc3ccccc3[nH]2)cc1OC | 679 | -0.5% (inactive) | 6.6% (inactive) | 82.2 | -7.5% (inactive) | 112 | -0.582 (inactive) | 3.9e-06 (inactive) | 0.0061 (inactive) | -1.85% (inactive) | 25% (inactive)
CCOC(=O)C(NC(=O)CC)(Nc1ccc(S(=O)(=O)Nc2onc(C)c2C)cc1)C(F)(F)F (stereo not drawn) | 320 | 3.4% (inactive) | 0.6% (inactive) | 95 | -27.3% (inactive) | 104 | -0.61 (inactive) | -1.1e-05 (inactive) | 0.00634 (inactive) | 11.3% (inactive) | 14.1% (inactive)
CCOC(=O)Cn1c(N2CCOCC2)nc2c1c(=O)[nH]c(=O)n2C | 673 | -8.7% (inactive) | -18.2% (inactive) | 118 | -0.1% (inactive) | 107 | -0.415 (inactive) | -6.2e-05 (inactive) | 0.00268 (inactive) | 9.13% (inactive) | 21.5% (inactive)
O=C(NC1CCCCC1)C(c1ccc(Cl)cc1)N(C(=O)c1cnccn1)c1ccc2c(c1)OCO2 (stereo not drawn) | 694 | 3.4% (inactive) | 21.6% (inactive) | 93.8 | -87% (inactive) | 110 | -0.392 (inactive) | -3.7e-05 (inactive) | 0.00597 (inactive) | 11.2% (inactive) | 7.2% (inactive)
CN1CCN(c2nc3c(c(=O)[nH]c(=O)n3C)n2CCOc2ccccc2)CC1 | 311 | 6.2% (inactive) | 0.9% (inactive) | 108 | -45.8% (inactive) | 116 | -0.489 (inactive) | -4.3e-05 (inactive) | 0.00596 (inactive) | 3.18% (inactive) | 27.3% (inactive)
CC1CCN(c2oc(-c3cccc4ccccc34)nc2C#N)CC1 | 610 | -8.2% (inactive) | 1.2% (inactive) | 102 | -112% (inactive) | 101 | -0.0453 (active) | -6.6e-07 (inactive) | 0.00364 (inactive) | -40.5% (inactive) | -95.3% (inactive)
